In PubChem BioAssay (Tox21):
Records with an inconclusive call do not appear. Where a call stands in place of a potency, no number is given. Where a structure was tested more than once in an assay, its records may differ in their call. Calls of active or inactive are those of the source. Calls follow the shape of the full dose curve.

Each molecule was assayed against Acetylcholinesterase (Homo sapiens) (UniProt P22303) (assay: Acetylcholinesterase (AChE) small molecule antagonists: enzyme-based qHTS assay (AID 1347397; also: nearly all actives have a fitted effect of over 55% in size)). Details: Potency: AChE enzyme activity inhibition; outcome: AChE enzyme activity inhibition; series mostly up to 115 µM.
Sequence of Acetylcholinesterase (Homo sapiens) (P22303 whole entry, looked up): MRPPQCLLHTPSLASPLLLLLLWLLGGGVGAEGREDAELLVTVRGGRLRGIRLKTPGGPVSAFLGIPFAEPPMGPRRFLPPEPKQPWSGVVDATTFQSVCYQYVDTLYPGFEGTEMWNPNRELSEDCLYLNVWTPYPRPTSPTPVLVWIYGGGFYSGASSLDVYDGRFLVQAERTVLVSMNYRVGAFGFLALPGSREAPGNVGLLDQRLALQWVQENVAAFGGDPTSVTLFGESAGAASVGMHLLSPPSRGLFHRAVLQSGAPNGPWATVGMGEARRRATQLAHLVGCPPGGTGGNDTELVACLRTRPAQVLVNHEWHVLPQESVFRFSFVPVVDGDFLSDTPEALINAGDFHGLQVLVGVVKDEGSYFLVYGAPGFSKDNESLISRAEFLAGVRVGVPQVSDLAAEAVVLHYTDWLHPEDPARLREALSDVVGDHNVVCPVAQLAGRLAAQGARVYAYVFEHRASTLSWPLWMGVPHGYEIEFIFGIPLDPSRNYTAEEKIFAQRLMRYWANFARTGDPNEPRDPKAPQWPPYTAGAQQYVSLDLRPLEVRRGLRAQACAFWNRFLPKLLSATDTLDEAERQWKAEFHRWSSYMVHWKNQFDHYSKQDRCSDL
In short: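 Recombinant human AChE (50 mU/mL) preincubated with compound 30 min at room temperature; acetylthiocholine plus DTNB then added, and thiocholine formation read colorimetrically after 10 min at room temperature. DMSO served as vehicle control.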
Potency is read from the fitted curve at half-maximal effect.

Structure (SMILES) | Potency
COS(=O)(=O)C(F)(F)F | inactive
CCCOCC(C)O (stereo not given) | inactive
CC(C)=NNC(N)=S | inactive
CCO[Si](CCCN=C=O)(OCC)OCC | inactive
CCC/C=C(\C=O)CC | inactive
CC(C)OP(=O)(CP(=O)(OC(C)C)OC(C)C)OC(C)C | inactive
COC(=O)/C=C/c1ccccc1 | inactive
COc1cccc2c1C(=O)c1c(O)c3c(c(O)c1C2=O)C[C@@](O)(C(=O)CO)C[C@@H]3O[C@H]1C[C@H](N)[C@H](O)[C@H](C)O1 | inactive
Nc1cc(Cl)c(N)c(Cl)c1 | inactive
CCCCCCCCCCCCc1ccc(O)cc1 | 63.3 µM (active)
C=CCCC=C | inactive
CCn1nc(C)c2c1C(=O)NCC(c1ccc(O)cc1)=N2 | inactive
CC[C@H]1OC(=O)[C@H](C)[C@@H](O[C@H]2C[C@@](C)(OC)[C@@H](O)[C@H](C)O2)[C@H](C)[C@@H](O[C@@H]2O[C@H](C)C[C@H](N(C)C)[C@H]2O)[C@](C)(O)C[C@@H](C)/C(=N\OCOCCOC)[C@H](C)[C@@H](O)[C@]1(C)O | inactive
CC(C)COC(=O)c1ccccc1O | inactive
CCCCCCc1ccc(O)cc1O | inactive
CC(=O)N(CC(O)CO)c1c(I)c(C(=O)NCCO)c(I)c(C(=O)NCC(O)CO)c1I (stereo not given) | inactive
Oc1ccc2c(c1)OC[C@@H](N1CCC(O)(c3ccc(F)cc3)CC1)[C@H]2O | inactive
O=C(O)Cc1cn(-c2ccccc2)nc1-c1ccc(Cl)cc1 | inactive
c1ccc(SCCSc2ccccc2)cc1 | inactive
FC(F)(F)c1ccccc1Cl | inactive

Structure (SMILES) | Potency
CCCCCCOC(=O)CCCCCCCC(=O)OCCCCCC | inactive
Nc1nc(N)c2nc(-c3ccccc3)c(N)nc2n1 | inactive
C=C(C)C(=O)OCCO | inactive
O=[N+]([O-])c1cccc(Cl)c1 | inactive
C/C=C/C(=O)O | inactive
CCCCCCCCS(=O)(=O)Cl | inactive
CC(=O)c1c(C)c([N+](=O)[O-])c(C(C)(C)C)c([N+](=O)[O-])c1C | inactive
COC(=O)CC(C)CCC=C(C)C (stereo not given) | inactive
CC(C)c1ccc2c(C(C)C)cc(C(C)C)c(S(=O)(=O)O)c2c1 | inactive
O=C(O)CCNC(=O)c1ccc(N=Nc2ccc(O)c(C(=O)O)c2)cc1 | inactive
O=CC1CC=CCC1 (stereo not given) | inactive
CN(CCOc1ccc(CC2SC(=O)NC2=O)cc1)c1ccccn1 (stereo not given) | inactive
C=CC(=O)OCC(C)OCC(C)OCC(C)OC(=O)C=C (stereo not given) | inactive
O=[N+]([O-])c1ccccc1C(F)(F)F | inactive
Cc1cc(CCCOc2c(C)cc(-c3noc(C(F)(F)F)n3)cc2C)on1 | inactive
c1ccc(CC2=NCCN2)cc1 | inactive
Nc1ncnc(Nc2ccccc2)n1 | inactive
CC(COC(=O)c1ccccc1)OC(=O)c1ccccc1 (stereo not given) | inactive
CC(C)NCC(O)c1cc(O)cc(O)c1 (stereo not given) | inactive
CNc1c2c(nn1C)CCCC2 | inactive

The molecules below were run against Acetylcholinesterase (Homo sapiens) (UniProt P22303) (assay: Acetylcholinesterase (AChE) small molecule antagonists: fluorescence cell-based qHTS assay (AID 1347398; also: nearly all actives have a fitted effect of over 50% in size)). Details: SH-SY5Y cells; Potency: AChE activity; outcome: AChE activity; series mostly up to 115 µM.
In short: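 SH-SY5Y cells (2000/well), attached overnight, incubated with compound 30 min at 37 C. Acetylthiocholine plus Thiolite Green then added for 40 min at room temperature. Thiocholine fluorescence (Ex/Em 490/520 nm) reports cellular AChE activity.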

Structure (SMILES) | Potency
COS(=O)(=O)C(F)(F)F | inactive
CCCOCC(C)O (stereo not given) | inactive
CC(C)=NNC(N)=S | inactive
CCO[Si](CCCN=C=O)(OCC)OCC | inactive
CCC/C=C(\C=O)CC | inactive
CC(C)OP(=O)(CP(=O)(OC(C)C)OC(C)C)OC(C)C | inactive
COC(=O)/C=C/c1ccccc1 | inactive
COc1cccc2c1C(=O)c1c(O)c3c(c(O)c1C2=O)C[C@@](O)(C(=O)CO)C[C@@H]3O[C@H]1C[C@H](N)[C@H](O)[C@H](C)O1 | inactive
Nc1cc(Cl)c(N)c(Cl)c1 | 55.9 µM (active) and inactive
CCCCCCCCCCCCc1ccc(O)cc1 | inactive
C=CCCC=C | inactive
CCn1nc(C)c2c1C(=O)NCC(c1ccc(O)cc1)=N2 | inactive
CC[C@H]1OC(=O)[C@H](C)[C@@H](O[C@H]2C[C@@](C)(OC)[C@@H](O)[C@H](C)O2)[C@H](C)[C@@H](O[C@@H]2O[C@H](C)C[C@H](N(C)C)[C@H]2O)[C@](C)(O)C[C@@H](C)/C(=N\OCOCCOC)[C@H](C)[C@@H](O)[C@]1(C)O | inactive
CC(C)COC(=O)c1ccccc1O | inactive
CCCCCCc1ccc(O)cc1O | inactive
CC(=O)N(CC(O)CO)c1c(I)c(C(=O)NCCO)c(I)c(C(=O)NCC(O)CO)c1I (stereo not given) | inactive
Oc1ccc2c(c1)OC[C@@H](N1CCC(O)(c3ccc(F)cc3)CC1)[C@H]2O | inactive
O=C(O)Cc1cn(-c2ccccc2)nc1-c1ccc(Cl)cc1 | inactive
c1ccc(SCCSc2ccccc2)cc1 | inactive
FC(F)(F)c1ccccc1Cl | inactive

Structure (SMILES) | Potency
CCCCCCOC(=O)CCCCCCCC(=O)OCCCCCC | inactive
Nc1nc(N)c2nc(-c3ccccc3)c(N)nc2n1 | inactive
C=C(C)C(=O)OCCO | inactive
O=[N+]([O-])c1cccc(Cl)c1 | inactive
C/C=C/C(=O)O | inactive
CCCCCCCCS(=O)(=O)Cl | inactive
CC(=O)c1c(C)c([N+](=O)[O-])c(C(C)(C)C)c([N+](=O)[O-])c1C | inactive
COC(=O)CC(C)CCC=C(C)C (stereo not given) | inactive
CC(C)c1ccc2c(C(C)C)cc(C(C)C)c(S(=O)(=O)O)c2c1 | inactive
O=C(O)CCNC(=O)c1ccc(N=Nc2ccc(O)c(C(=O)O)c2)cc1 | inactive
O=CC1CC=CCC1 (stereo not given) | inactive
CN(CCOc1ccc(CC2SC(=O)NC2=O)cc1)c1ccccn1 (stereo not given) | inactive
C=CC(=O)OCC(C)OCC(C)OCC(C)OC(=O)C=C (stereo not given) | inactive
O=[N+]([O-])c1ccccc1C(F)(F)F | inactive
Cc1cc(CCCOc2c(C)cc(-c3noc(C(F)(F)F)n3)cc2C)on1 | inactive
c1ccc(CC2=NCCN2)cc1 | inactive
Nc1ncnc(Nc2ccccc2)n1 | inactive
CC(COC(=O)c1ccccc1)OC(=O)c1ccccc1 (stereo not given) | inactive
CC(C)NCC(O)c1cc(O)cc(O)c1 (stereo not given) | inactive
CNc1c2c(nn1C)CCCC2 | inactive
